Results: the supplement of paper PMC6555819

These sequences were tested on PPARg homodimer (NR concentration 180 nM) (assay: PBM binding z-score (relative to random genomic background probes); higher = stronger binding; sequences stand for … in GC…GCGATTGACAGCGTAGAATGAAGG).
How it was run: (§1)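 Custom Agilent 4×180K protein-binding microarrays carried double-stranded probes, each with a 34-nt variable region. These regions held direct-repeat seeds, single-nucleotide variants, half-site ablations and random human genomic background sequences. Ligand-free nuclear receptor dimers were incubated on the arrays for 1 h, antibodies against each partner (one per run) detected binding, and scanned fluorescence was regression-normalized. Binding z-scores take the random background probes as reference.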
With ATCTCTAGGTAAGACACAGTTCAGTGAAGAACGC the PBM binding z-score was 1.82.
Work on CCGACTGGGGCAAGGTTACGATAACGCACAGCCA yielded a PBM binding z-score of 0.143.
With AATACAGGGTCACTAGTCCAGAGTAGGTACGAAT the PBM binding z-score was 1.66.
Work on ACTTACTGGTCAACGAGGTTATAGCACGCGTATA yielded a PBM binding z-score of 1.38.
Work on TAGCCTAGGTCATTCAGCGGCCAGTATAGAAAGC yielded a PBM binding z-score of 2.11.
For CCTACTGGGCCATCAGGTCATTCATATCAACGTT, the PBM binding z-score was 1.48.
CCTACTGGCCCATTCAGAGGTCATTGATCATATG was tested, and the PBM binding z-score was 2.98.
GCTTGTAGTTCAAGGTTAAGAAAGACTAAGCTAA showed a PBM binding z-score of 0.358.
TCTAGTTGGTCACTGAGGTCACACACGACGGGTA gave a PBM binding z-score of 4.13.
For ACTGACGGGTCAACGAGGTTATAGCACGCGTATA, the PBM binding z-score was 1.88.
Sequence ATCTCTAGGTAAGACGCAGTTCAGTGAAGAACGC has a PBM binding z-score of 0.0862.
For GGAATGAGGGCAAAGTTGATAGCATCTGTCGACG, the PBM binding z-score was 0.811.
Sequence CGTCCAAGGTCAAGGTCAGTAAAAGAGACTCGAA has a PBM binding z-score of 4.59.
TCTATTAGTTGATTAGGGCTACCGAAACAGCGGA was tested, and the PBM binding z-score was 1.29.
TCTAGTTGGTCAAAGATCACACACTCGAAATGCG gave a PBM binding z-score of 1.93.
Sequence AGTCAGAGTTCAGGACGAGGTAACGTAAAGCACG has a PBM binding z-score of 1.36.
Sequence CGAACTAGGTCACGGACAGTGAATCTCCGCACGC has a PBM binding z-score of 4.94.
With TCATATAGGTAAAAGCTAGGTGAAAGTCCGATCT the PBM binding z-score was 0.659.
TCGAGTAGGTAACCAATGGGGCATTCAGCTTTCT was tested, and the PBM binding z-score was -0.5.
For TCGAGTAGGTTAGCAATGGGGCATTCAGCTTTCT, the PBM binding z-score was -0.285.
ATGTCTAGGTAACCAAGTTCAGTGAATGCCGAAC was tested, and the PBM binding z-score was 0.338.
TCTATTAGTTGAAGGGCAAGCGACGAGTCCGTTT gave a PBM binding z-score of 0.728.
Sequence TCTGCGAGGTCAGTTGGTCAGCTAACGAGCTGCC has a PBM binding z-score of 1.
With AGAATGAGGTTACCAAAGATCCGGGAAACGCTTG the PBM binding z-score was 0.752.
GCTAGCAGGCCATTTGGGTCACTCCATGACGGGC showed a PBM binding z-score of -0.247.
Work on CTCGAAAGGTCGGTTGAGGTGAGGATACGGATAA yielded a PBM binding z-score of 1.24.
With CCTATTAGTTGACCATAATGGCAACCGAAGCTCG the PBM binding z-score was 2.
CCTACTGGACCACGAAAGGTCATTGATTCAGTGA was tested, and the PBM binding z-score was 3.78.
CTTCAAAGTTCAAGGTAACGTAACAGAAAGCAGC gave a PBM binding z-score of 2.93.
TCGAGTAGGTTACCAATCGGGCATTCAGCTTTCT showed a PBM binding z-score of -0.473.
In the case of AGAACGAGGGCAATGAGATGATAGCACGGGTGGC, the PBM binding z-score is reported as 0.45.
Work on CCGAGTAGGTTTTGGGGCATTCAGGCAACGGTGA yielded a PBM binding z-score of 0.76.
Work on CCTATTAGTTGACCATAAGTGCAACCGAAGCTCG yielded a PBM binding z-score of 1.89.
For TCATATAGGTAAATGCTAGGTGAAAGTTCGATCT, the PBM binding z-score was 1.29.
Sequence CGTCCAAGGTCAGAGCGGTCAGTGAATGCCGAGT has a PBM binding z-score of 2.18.
TAGCCTAGGTCCTGGGCCAGTATACCACGCGAAC gave a PBM binding z-score of -1.29.
In the case of GGAACGACGGCAAAGTTGATAGCATCTGTCGACG, the PBM binding z-score is reported as -0.573.
With GTACCAAGGTGAGTAGGTCGTTGATGAGTAGGCG the PBM binding z-score was 0.691.
CGAACTAGGTCCAGGACAGTGAATCTCCGCACGC gave a PBM binding z-score of -0.302.

What follows are sequences tested on PXR:RXRa (NR concentration 270 nM, RXRa partner concentration 90 nM) in the same assay as above.
How it was run: as §1
ATCTCTAGGTAAGACACAGTTCAGTGAAGAACGC showed a PBM binding z-score of 1.31.
CCGACTGGGGCAAGGTTACGATAACGCACAGCCA gave a PBM binding z-score of 0.367.
AATACAGGGTCACTAGTCCAGAGTAGGTACGAAT was tested, and the PBM binding z-score was 2.97.
In the case of ACTTACTGGTCAACGAGGTTATAGCACGCGTATA, the PBM binding z-score is reported as 1.89.
In the case of TAGCCTAGGTCATTCAGCGGCCAGTATAGAAAGC, the PBM binding z-score is reported as 1.94.
Sequence CCTACTGGGCCATCAGGTCATTCATATCAACGTT has a PBM binding z-score of 1.73.
CCTACTGGCCCATTCAGAGGTCATTGATCATATG gave a PBM binding z-score of 4.67.
GCTTGTAGTTCAAGGTTAAGAAAGACTAAGCTAA gave a PBM binding z-score of 1.71.
TCTAGTTGGTCACTGAGGTCACACACGACGGGTA was tested, and the PBM binding z-score was 4.97.
ACTGACGGGTCAACGAGGTTATAGCACGCGTATA gave a PBM binding z-score of 4.39.
With ATCTCTAGGTAAGACGCAGTTCAGTGAAGAACGC the PBM binding z-score was 0.526.
In the case of GGAATGAGGGCAAAGTTGATAGCATCTGTCGACG, the PBM binding z-score is reported as 1.43.
With CGTCCAAGGTCAAGGTCAGTAAAAGAGACTCGAA the PBM binding z-score was 4.72.
TCTATTAGTTGATTAGGGCTACCGAAACAGCGGA gave a PBM binding z-score of 0.181.
TCTAGTTGGTCAAAGATCACACACTCGAAATGCG showed a PBM binding z-score of 1.07.
In the case of AGTCAGAGTTCAGGACGAGGTAACGTAAAGCACG, the PBM binding z-score is reported as 3.45.
For CGAACTAGGTCACGGACAGTGAATCTCCGCACGC, the PBM binding z-score was 2.4.
TCATATAGGTAAAAGCTAGGTGAAAGTCCGATCT showed a PBM binding z-score of 0.255.
In the case of TCGAGTAGGTAACCAATGGGGCATTCAGCTTTCT, the PBM binding z-score is reported as -0.372.
TCGAGTAGGTTAGCAATGGGGCATTCAGCTTTCT was tested, and the PBM binding z-score was -0.264.
Work on ATGTCTAGGTAACCAAGTTCAGTGAATGCCGAAC yielded a PBM binding z-score of 2.
TCTATTAGTTGAAGGGCAAGCGACGAGTCCGTTT gave a PBM binding z-score of 0.841.
TCTGCGAGGTCAGTTGGTCAGCTAACGAGCTGCC gave a PBM binding z-score of 2.88.
AGAATGAGGTTACCAAAGATCCGGGAAACGCTTG showed a PBM binding z-score of 0.78.
With GCTAGCAGGCCATTTGGGTCACTCCATGACGGGC the PBM binding z-score was 0.113.
CTCGAAAGGTCGGTTGAGGTGAGGATACGGATAA was tested, and the PBM binding z-score was 3.06.
With CCTATTAGTTGACCATAATGGCAACCGAAGCTCG the PBM binding z-score was 0.599.
Work on CCTACTGGACCACGAAAGGTCATTGATTCAGTGA yielded a PBM binding z-score of 5.28.
In the case of CTTCAAAGTTCAAGGTAACGTAACAGAAAGCAGC, the PBM binding z-score is reported as 4.18.
Sequence TCGAGTAGGTTACCAATCGGGCATTCAGCTTTCT has a PBM binding z-score of -0.159.
AGAACGAGGGCAATGAGATGATAGCACGGGTGGC gave a PBM binding z-score of 0.149.
CCGAGTAGGTTTTGGGGCATTCAGGCAACGGTGA was tested, and the PBM binding z-score was -0.31.
CCTATTAGTTGACCATAAGTGCAACCGAAGCTCG showed a PBM binding z-score of 1.11.
Sequence TCATATAGGTAAATGCTAGGTGAAAGTTCGATCT has a PBM binding z-score of 1.17.
CGTCCAAGGTCAGAGCGGTCAGTGAATGCCGAGT gave a PBM binding z-score of 3.25.
In the case of TAGCCTAGGTCCTGGGCCAGTATACCACGCGAAC, the PBM binding z-score is reported as -0.91.
Sequence GGAACGACGGCAAAGTTGATAGCATCTGTCGACG has a PBM binding z-score of -0.362.
With GTACCAAGGTGAGTAGGTCGTTGATGAGTAGGCG the PBM binding z-score was 0.089.
CGAACTAGGTCCAGGACAGTGAATCTCCGCACGC was tested, and the PBM binding z-score was -0.535.
